Source: PubChem BioAssay (EPA / NIEHS)
Records with an inconclusive call do not appear. The source made the active and inactive calls. How the source made its calls, unless noted: active means hit-call score of the fitted dose curve at least 0.9, where 1 is the maximum; inactive means score below 0.9.

Tests used:
DIO3 (gene 1735) = assay: CCTE_GLTED_hDIO3: CCTE's human Deiodinase 3 (DIO3) Inhibition Assay, Great Lakes Toxicology and Ecology Division (GLTED) Lab (AID 2284055; active means hit-call score of the fitted dose curve at least 0.9, where 1 is the maximum;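 on AC50: potency is for inhibition seen as loss of released iodide signal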)
Outline: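 Human type 3 deiodinase, expressed via adenovirus system, was exposed to test chemicals for 3 hours in a cell-free format. Released iodide was then determined spectrophotometrically by Sandell-Kolthoff; plates ran in triplicate.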

DIO2 (gene 1734) = assay: CCTE_GLTED_hDIO2: CCTE's human Deiodinase 2 (DIO2) Inhibition Assay, Great Lakes Toxicology and Ecology Division (GLTED) Lab (AID 2284050; active means hit-call score of the fitted dose curve at least 0.9, where 1 is the maximum)
Outline: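 Inhibition is judged by reduced iodide release: uninhibited human DIO2 frees iodide from substrate over 3 h, measured afterward by Sandell-Kolthoff colorimetry. Iodinated chemicals or nitrite, iron and thiocyanate may interfere.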

[1] = CCTE_Shafer_MEA_dev_per_burst_interspike_interval: CCTE's Neural Network Formation Assay for Burst Interspike Interval, Shafer Lab (AID 2284044);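 further: mean spike spacing inside bursts as AUC over recordings on days 5 7 9 12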
Outline: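 Spontaneous activity of maturing rat cortical networks is recorded on DIV 5, 7, 9 and 12 under chronic compound exposure beginning at plating. Endpoint: burst interspike interval well-mean, collapsed into trapezoidal AUC and fitted in the negative direction relative to DMSO.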

[2] = CCTE_Shafer_MEA_dev_burst_duration_mean: CCTE's Neural Network Formation Assay for Mean Burst Duration, Shafer Lab (AID 2284045)
Outline: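 Network-formation assay in primary rat cortical neurons; treatment spans twelve days of development. Mean burst duration per well is integrated by trapezoidal AUC and fitted in the loss-of-signal direction against DMSO baseline.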

[3] = CCTE_Shafer_MEA_dev_interburst_interval_mean: CCTE's Neural Network Formation Assay for Mean Interburst Interval, Shafer Lab (AID 2284046);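 further: well-mean interburst interval of bursting electrodes as AUC over four recording days; curve fitted for decrease in interburst interval relative to DMSO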
Outline: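 Rat cortical neurons, 1.5 x 10^5 cells/well, 48-well MEA; compound from day 0 through DIV 12, media and treatment renewed DIV 5/9. Recordings DIV 5, 7, 9, 12; well-mean interburst interval → trapezoidal AUC, loss direction vs DMSO.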

[4] = CCTE_Shafer_MEA_dev_inter_network_spike_interval_mean: CCTE's Neural Network Formation Assay for Mean Inter-network Spike Interval, Shafer Lab (AID 2284047)
Outline: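 Primary rat cortical neurons on PEI-coated 48-well MEAs (16 electrodes/well) were exposed from plating day 0 to DIV 12, with dosing renewed at DIV 5 and 9. Recordings at DIV 5, 7, 9, 12 were collapsed by trapezoidal AUC, loss-of-signal fit vs DMSO.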

[5] = CCTE_Shafer_MEA_dev_network_spike_number: CCTE's Neural Network Formation Assay for Number of Network Spikes, Shafer Lab (AID 2284048);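 further: synchronized bursts across electrodes counted on days 5 7 9 12 and integrated as AUC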
Outline: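 Extracellular recordings from 16-electrode wells track network formation in rat cortical cultures under continuous treatment from plating. The endpoint is network spike number, expressed as AUC across DIV 5–12 relative to DMSO vehicle.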

[6] = CCTE_Shafer_MEA_dev_network_spike_peak: CCTE's Neural Network Formation Assay for Mean Number of Electrodes in Network Spike, Shafer Lab (AID 2284049);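 on AC50: fitted for loss of signal meaning fewer electrodes in network spikes than DMSO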
Outline: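 Continuous 12-day exposure of rat cortical cultures, starting at plating, on MEA plates. Endpoint: electrodes participating in network-spike peaks, AUC across DIV 5–12, DMSO as negative control.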

[7] = CCTE_Shafer_MEA_dev_spike_duration_mean: CCTE's Neural Network Formation Assay for Mean Spike Duration, Shafer Lab (AID 2284051);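 further: mean network spike duration pooled as area under curve over DIV 5 to 12 recordings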;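 on AC50: potency for a decrease in mean network spike duration versus DMSO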
Outline: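 Rat cortical primary cultures, 48-well MEA (16 electrodes/well); compound from plating, renewed DIV 5, 9. Network spike duration (AxIS adaptive detector) recorded DIV 5/7/9/12, combined as trapezoidal AUC; loss direction vs DMSO.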

[8] = CCTE_Shafer_MEA_dev_network_spike_duration_std: CCTE's Neural Network Formation Assay for Standard Deviation of Network Spike Duration, Shafer Lab (AID 2284052);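 further: area under curve of spike duration SD across recording days 5 to 12; hits are decreases in network spike duration SD versus DMSO vehicle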
Outline: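 Rat cortical cultures, 1.5 x 10^5 cells/well, exposed continuously from plating to DIV 12 with media/compound renewal at DIV 5, 9. Spontaneous activity recorded DIV 5/7/9/12, AxIS adaptive spike detector; AUC across days; negative direction vs DMSO.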

[9] = CCTE_Shafer_MEA_dev_per_network_spike_spike_number_mean: CCTE's Neural Network Formation Assay for Mean Number of Spikes in a Network Spike, Shafer Lab (AID 2284053)
Outline: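 Rat cortical primary cultures on 48-well MEA; compound from day 0, re-dosed with full media change DIV 5, 9. Recorded DIV 5, 7, 9, 12; spikes in 0.05 s window at network-spike peak ÷ total network spikes; AUC; loss vs DMSO.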

[10] = CCTE_Shafer_MEA_dev_per_network_spike_spike_percent: CCTE's Neural Network Formation Assay for Percent of Spikes in a Network Spike, Shafer Lab (AID 2284054)
Outline: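 Developing networks of rat cortical neurons are dosed at day 0 and recorded extracellularly four times up to day 12. The endpoint is the area under the curve of percent spikes in network spikes, fitted in the negative direction relative to DMSO.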

[11] = CCTE_Shafer_MEA_dev_LDH: CCTE's Lactate Dehydrogenase Assay for Cytotoxicity in the Neural Network Formation Assay, Shafer Lab (AID 2284068; active means hit-call score of the fitted dose curve at least 0.9, where 1 is the maximum;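 further: exposure for twelve days from plating with re-dosing on DIV 5 and 9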)
Outline: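 Rat cortical primary neurons, MEA culture; dosing day 0–12, full medium plus compound exchange DIV 5, 9. Read-out: LDH enzyme activity, spectrophotometric. DMSO = negative control/baseline; signal loss → cytotoxicity.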

[12] = CCTE_Shafer_MEA_dev_mutual_information_norm: CCTE's Neural Network Formation Assay for Mutual Information Normalization, Shafer Lab (AID 2284091)
Outline: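 Exposure of primary rat cortical neurons began at plating and ran to DIV 12, with full media and treatment renewal after DIV 5 and 9 recordings. Mutual information AUC (DIV 5–12) was analysed for loss versus DMSO.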

[13] = CCTE_Shafer_MEA_dev_correlation_coefficient_mean: CCTE's Neural Network Formation Assay for Mean Correlation Coefficient, Shafer Lab (AID 2284093);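 on AC50: well mean pairwise spike train correlation integrated as AUC over recording days 5 to 12; potency fitted for loss of correlation relative to DMSO vehicle wells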
Outline: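 Rat cortical cultures, 1.5 x 10^5 cells/well, dosed from day 0 for 12 days. Spontaneous spikes recorded DIV 5/7/9/12; electrode-pair correlation coefficients averaged, AUC taken. Fit in loss direction vs DMSO.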

[14] = CCTE_Shafer_MEA_dev_bursting_electrodes_number: CCTE's Neural Network Formation Assay for Number of Bursting Electrodes, Shafer Lab (AID 2284043; active means hit-call score of the fitted dose curve at least 0.9, where 1 is the maximum;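 on AC50: potency is for loss of bursting electrodes relative to DMSO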)
Outline: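 Counted: electrodes with burst rate ≥1 per 2 min in each well. Cells: primary rat cortex, 1.5 x 10^5/well, on 16-electrode MEA wells. Exposure: DIV 0–12, compound renewed DIV 5 and 9. Recording days 5, 7, 9, 12; AUC vs DMSO baseline.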

[15] = CCTE_Shafer_MEA_dev_AB: CCTE's Alamar Blue Assay for Cytotoxicity in the Neural Network Formation Assay, Shafer Lab (AID 2284083; active means hit-call score of the fitted dose curve at least 0.9, where 1 is the maximum;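 further: resazurin reduction fluorescence as viability of cultured neurons; twelve days of exposure from plating with re-dosing on DIV 5 and 9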)
Outline: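 Rat cortical primary cultures, 1.5 x 10^5 cells/well on MEA; continuous compound exposure over 12 days of network development, re-dosed with full medium change DIV 5 and 9. Alamar Blue fluorescence; loss of signal = cytotoxicity vs DMSO baseline.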

Measured: AC50

C=C(C)C(=O)OCC(F)(F)C(F)(F)C(F)(F)F
inactive: DIO3 (gene 1735)

CC(Cc1ccc(O)c(O)c1)C(C)Cc1ccc(O)c(O)c1 (configuration not stated)
active: DIO2 (gene 1734) 19.3 µM | DIO3 (gene 1735) 0.0863 µM

O=C(Cl)C(F)(F)C(F)(F)C(F)(F)C(F)(F)C(F)(F)C(F)(F)C(F)(F)C(F)(F)F
active: DIO2 (gene 1734) 69.4 µM

OCCCC(F)(F)C(F)(F)C(F)(F)F
not listed: DIO3 (gene 1735) | DIO2 (gene 1734) | [14] | [15]
inactive: all other assays above

O=C(O)C(F)(F)C(F)(F)C(F)(F)C(F)(F)C(F)(F)C(F)(F)C(F)(F)C(F)(F)Cl
active: DIO2 (gene 1734) 100 µM
not listed: DIO3 (gene 1735) | [15]
inactive: all other assays above

CC(C)(C)C(=O)CC(=O)C(F)(F)C(F)(F)C(F)(F)F
active: [14] 15 µM | [6] 23.7 µM | [7] 26 µM | [9] 25.3 µM | [10] 22.5 µM | [11] 21.9 µM | [15] 23.9 µM | [13] 24.1 µM
inactive: [1] | [2] | [3] | [4] | [5] | [8] | [12]

NC(=O)C(F)(F)C(F)(F)C(F)(F)C(F)(F)F
not listed: DIO3 (gene 1735) | DIO2 (gene 1734) | [11] | [14] | [15]
inactive: all other assays above

FC(F)(F)C(F)(F)C(F)(F)C(F)(F)C(F)(F)C(F)(F)CC1CO1 (configuration not stated)
not listed: DIO3 (gene 1735) | DIO2 (gene 1734) | [11] | [14] | [15]
inactive: all other assays above

O=C(O)C(F)(F)C(F)(F)C(F)(F)C(F)(F)C(F)(F)C(F)(F)C(F)(F)C(F)(F)C(F)(F)C(F)(F)C(F)(F)C(F)(F)C(F)(F)F
active: DIO3 (gene 1735) 33.1 µM

FC(F)(F)C(F)(F)C(F)(F)C(F)(F)C(F)(F)CCI
active: [14] 0.822 µM | [6] 22.3 µM | [7] 15 µM | [9] 15 µM | [11] 21.8 µM | [15] 23.9 µM | [13] 25.2 µM
not listed: DIO3 (gene 1735) | DIO2 (gene 1734)
inactive: all other assays above
